# Screens (PubChem)
# Rows were chosen to be rich in hits. Some 10% of all compounds tested hit in one or more screens of this group.
# HP1b chromo inh: inhibitors of HP1-beta chromodomain binding to methylated histone tails; P83916; AlphaScreen HP1-beta / biotin-H3K9me3 peptide binding; Potency, µM (series often up to 114 µM), without a hit: at the top dose activity change, negative = inhibition, actives largely listed as inhibitors; hit rate 0.56% among 390,000; note: nearly all actives have a fitted effect of over 70% in size
#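 HP1-beta protein (50 nM final) preincubated 30 min at room temperature with biotinylated H3(1-18)K9me3 peptide (50 nM) in PBS pH 7.4, 0.01% Tween-20, then compound added for 30 min. AlphaScreen streptavidin donor/nickel chelate acceptor beads (10 ug/mL final), 30 min dark, luminescence read.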
# JMJD2A Tudor inh: inhibitors of human JMJD2A Tudor domain | Potency, µM (top dose mostly 114 µM), for inactives: top-dose activity change, negative = inhibition, usual class: inhibitors | hit rate 4.4% among 390,000 | AlphaScreen JMJD2A-Tudor / H3K4me3 peptide binding | O75164 | AID 504339; note: % is set by controls: 0 for no effect and ±100 for the full control effect; nearly all actives have a fitted effect of over 50% in size
# G9a block: inhibitors of human histone lysine methyltransferase G9a; Q96KQ7; G9a H3K9 monomethylation, AlphaScreen, 2 h; Potency, µM (top dose mostly 102 µM), inactives show at the highest dose activity, negative = inhibition, usual class: inhibitors; hit rate 8.8% among 350,000; AID 504332; note: % is set by controls: 0 for no effect and ±100 for the full control effect; nearly all actives have a fitted effect of over 75% in size
#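 Methyltransferase reactions run at room temperature for 2 h (20 nM enzyme, 500 nM biotin-H3K9 peptide, 20 uM SAM) after a 15 min compound preincubation; product detected by AlphaScreen beads and anti-H3K9me1 antibody.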
# GLS inhibitor: inhibitors of human glutaminase (GLS) | O94925 | GLS enzymatic activity, qHTS titration | Potency, µM (top dose mostly 45.5 µM), for inactives: at the highest dose activity change, negative = inhibition, usual class: inhibitors | hit rate 0.21% among 410,000 | AID 624170; note: % is set by controls: 0 for no effect and ±100 for the full control effect
# Target sequence (O94925 whole entry, looked up): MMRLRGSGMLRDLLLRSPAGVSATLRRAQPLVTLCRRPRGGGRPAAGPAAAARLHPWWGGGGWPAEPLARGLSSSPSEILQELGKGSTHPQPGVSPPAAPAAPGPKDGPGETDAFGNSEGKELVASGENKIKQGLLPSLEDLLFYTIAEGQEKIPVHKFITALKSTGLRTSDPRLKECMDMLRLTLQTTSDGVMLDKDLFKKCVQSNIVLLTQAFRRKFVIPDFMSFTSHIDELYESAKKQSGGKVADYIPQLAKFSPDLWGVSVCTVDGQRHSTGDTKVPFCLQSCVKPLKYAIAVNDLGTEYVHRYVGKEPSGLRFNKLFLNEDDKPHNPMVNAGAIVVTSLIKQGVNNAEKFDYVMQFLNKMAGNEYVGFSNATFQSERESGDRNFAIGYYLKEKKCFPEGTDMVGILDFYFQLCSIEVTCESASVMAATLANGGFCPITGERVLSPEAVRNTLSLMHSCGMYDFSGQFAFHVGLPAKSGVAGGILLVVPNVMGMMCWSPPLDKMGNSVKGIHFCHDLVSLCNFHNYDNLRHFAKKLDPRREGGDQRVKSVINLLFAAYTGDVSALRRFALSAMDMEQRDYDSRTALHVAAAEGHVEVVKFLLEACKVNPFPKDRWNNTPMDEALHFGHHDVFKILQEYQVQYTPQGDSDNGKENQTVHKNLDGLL
#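 Glutamate formation by hKGA was monitored fluorometrically using coupled glutamate oxidase, HRP and Amplex Red. Substrate was added as 1 mM L-glutamine solution; incubation was 30 min at RT after an initial read.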
# BAZ2B block: inhibitors of human BAZ2B bromodomain. AlphaScreen BAZ2B-H3K14Ac peptide displacement. Potency, µM (highest dose often 114 µM), for the others: top-dose activity change, negative = inhibition, most hits filed as inhibitors. hit rate 4.4% among 360,000. AID 504333; note: % is set by controls: 0 for no effect and ±100 for the full control effect; nearly all actives have a fitted effect of over 60% in size
#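 Protein-peptide AlphaScreen: BAZ2B 50 nM, b-H3K14Ac 50 nM, 1x PBS pH 7.4 + 0.01% Tween-20. Preincubation 30 min RT; cpd 30 min RT (top 110 uM); beads 20 min RT, light-protected.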
# Active calls of the source: *; ? = inconclusive; nt = not tested or not shown; ! = not active in a repeat; [ ] = dose if it differs, or a comment. Calls come from the whole dose curve; as a rule, active = well fitted curve in the direction sought with a large enough effect; inconclusive = small, poorly fitted or top-dose-only effect, or another doubt; inactive = no such curve, though single readings can be large; an effect the other way counts as inactive or inconclusive. Potency is the fitted concentration of half-maximal effect.
SMILES,HP1b chromo inh,JMJD2A Tudor inh,G9a block,GLS inhibitor,BAZ2B block
COc1ccc2c(c1)C(=NN)c1cc(OC)ccc1-2,-20%,56µM*,?,22%,40µM*
CC(C)CCC[C@@H](C)[C@H]1CC[C@H]2[C@@H]3CC=C4C[C@@H](O)CC[C@]4(C)[C@H]3CC[C@]12C,nt,nt,26%[59 µM],-2%,nt
O=C(NCCOCCn1c(=O)oc2ccccc21)Nc1ccc(Cl)cc1,19%,-17%,0%[59 µM],-1%,1%
CCOC(=O)c1ccc(C(=S)N2CCCC2)cc1,?,-15%,10µM*,-25%,-5%
CC12CCC(C(=O)N3CCc4ccccc43)(CC1=O)C2(C)C (centres undefined),71%,-16%[11.4 µM],-3%[12.7 µM],-7%,-6%
CC1CCc2c(sc(NC(=O)c3cc(-c4cccc(Cl)c4)on3)c2C(N)=O)C1 (centres undefined),53%,-10%,-25%[59 µM],-4%,-3%
Cc1ccccc1NC(=S)N(CCCN1CCOCC1)Cc1ccccn1,-6%,3.5µM*,-10%[59 µM],6%,-3%
O=C(c1ccc(N2C(=O)CCC2=O)cc1)N1CCCSC1=Nc1ccccc1,nt,nt,nt,3%,nt
COc1ccc(-c2cn3c(C)c(C(=O)N4CCCc5ccccc54)sc3n2)cc1,-15%,?,nt,-5%,nt
CCCCn1c(N)c(N(CCOC)C(=O)c2cc(-c3ccc(OC)c(OC)c3)nc3ccccc23)c(=O)[nH]c1=O,20%,-14%,11µM*,6%,-36%
CCCC(CCC)C(=O)Nc1nnc2n1CCS2,5%[57 µM],?,?,-17%,-7%
Cc1ccc(O)c(NC(=O)CCSc2nc(-c3ccco3)cc(C(F)(F)F)n2)c1,23%,-12%,7%[59 µM],8%,-8%
Nc1cc(S(=O)(=O)Nc2cc(Cl)ccc2Cl)ccc1N1CCOCC1,?,?,11µM*,?,-34%
O=C(c1ccco1)c1coc2c1cc(O)c1ccccc12,-2%,?,40µM*,15%,-21%
CC(C)c1ccc(Nc2c(-c3ccccc3O)nc3cnccn23)cc1,3%,?,?,1%,?
Cc1nnc(C)c2c(C)n(-c3ccc(Cl)c(N)c3)c(C)c12,-9%,?,56µM*,-10%,-33%
Cc1cc(C(=O)N/N=C/c2ccc(O)c(O)c2O)c(C)n1-c1ccccc1,?,56µM*,10µM*,16µM*,56µM*
Cc1ccccc1SCC(=O)OCC(=O)Nc1ccc(N(C)C)cc1,?,45µM*,13µM*,18%,40µM*
O=C(CN1CCN(c2ccc(O)cc2)CC1)Nc1cc(S(=O)(=O)N2CCCC2)ccc1Cl,?,?,8.9µM*,0%,?
Cc1onc(NC(=O)c2ccc(Cl)cc2Cl)c1Br,11%,-22%,18µM*,2%,-5%
Cc1cccc(NC(=S)N/N=C/c2cccn2Cc2ccc(F)cc2)c1,-4%,-18%,?,-3%,8.9µM*
CN(C)CCN1C(=O)C(=O)/C(=C(/O)c2ccc(S(=O)(=O)N3CCOCC3)cc2)C1c1ccccc1 (centres undefined),12%,-20%,-5%,11%,-2%
CCOc1ccc(NC(=O)C(=O)NCC(c2cccnc2)N2CCc3ccccc32)cc1 (centres undefined),31%,1%,-10%[59 µM],4%,3%
COc1cc(C)c(CNC2CCCCC2)cc1C,?,5µM*,32µM*,-7%,?
Cc1ccc2oc(-c3ccc(Cl)c(NC(=O)c4cc5ccccc5o4)c3)nc2c1,35%,6%,?,-16%,3%
SMILES,HP1b chromo inh,JMJD2A Tudor inh,G9a block,GLS inhibitor,BAZ2B block
COc1ccccc1C1C(C(=O)c2ccc(C)o2)=C(O)C(=O)N1c1cc(C)on1 (centres undefined),22%,-10%,89µM*,-7%,?
CCOc1cc(/C=C2\N=C(SCC)SC2=O)cc([N+](=O)[O-])c1OC(C)=O,?,?,10µM*,?,13µM*
NC(=S)N=Nc1c(O)cc(O)c2[nH]c(=O)ccc12,18µM*,50µM*,nt,?,nt
COc1ccc(CNC(=O)COC(=O)c2cc(C)nc3ccccc23)cc1,10%,-19%,nt,3%,nt
CCOc1ccc(CCNC(=O)CCc2nnc3ccc(N4CCCCC4)nn23)cc1OCC,10%,-21%,5%,-2%,3%
Cc1cc(Nc2ccccc2)nc(-c2ccccc2O)n1,118%,29%,65%[59 µM],-10%,42%
NS(=O)(=O)c1ccc(NC(=S)NCc2cccs2)cc1,-15%,-11%[11.4 µM],35µM*,5%,-17%
CCOC(=O)c1c(S(=O)(=O)N2CCC(C(=O)N3CCN(c4ccc(F)cc4)CC3)CC2)c(C)n(C)c1C,4%,-22%,2%[59 µM],28%,-35%
Cc1ccc(-c2nnc(N(C)C(=O)C3CCCO3)s2)cn1 (centres undefined),40%,-13%,45µM*,-6%,?
CC1C(=O)N2CCCc3cc(S(=O)(=O)N4CCC(C(N)=O)CC4)cc1c32 (centres undefined),61%,-13%,13µM*,-22%,?
O=c1c2ccccc2c(C=NC2CCN(Cc3ccccc3)CC2)c(O)n1Cc1ccc2c(c1)OCO2,nt,nt,8.9µM*,nt,8.9µM*
NNc1nc2ccc(F)cc2s1,-38%,?,?,-1%,45µM*
Cc1ccc(S(=O)(=O)N2CCC(C(=O)OCC(=O)N3CCC(C)CC3)CC2)cc1C,25%,-10%,-2%,-1%,4%
CC(=O)NCc1ccc(S(=O)(=O)N/N=C/c2ccc(Br)cc2)cc1,35%,-6%,?,2%,-2%
O=C1CSC(=S)N1N1C(=O)c2cccc([N+](=O)[O-])c2C1=O,nt,nt,6.3µM*,nt,?
Cc1cc(C)c2c(=O)cc(C(=O)Nc3sc4c(c3C(=O)NCc3ccccc3)CCCC4)oc2c1,13%,-15%,4%[59 µM],-8%,2%
CS(=O)(=O)Nc1ccccc1C(=O)Nc1cc2c(cc1C(=O)O)OCCCO2,14%,1%,8.9µM*,19%,4%
COCCNC(=O)C1=C(N)C(C(=O)Nc2ccc(C)c(S(=O)(=O)N3CCCCC3)c2)SC1=Nc1ccc(C)cc1C (centres undefined),-9%,-35%,50µM*,9%,-8%
Cc1ccc2cc(C(c3nnnn3C3CCCC3)N3CCN(c4ccc(F)cc4)CC3)c(=O)[nH]c2c1 (centres undefined),15%,-8%,11µM*,-2%,-8%
COc1ccc(Cc2nnc(N/N=C/c3ccc(O)cc3)[nH]c2=O)cc1OC,19%,25µM*,89%[59 µM],-5%,7.1µM*
O=[N+]([O-])c1ccc(N2CCN(Cc3ccc4c(c3)OCO4)CC2)nc1,1%,?,nt,-17%,?
COC(=O)C1=C(C(=O)OC)C2(OC1c1cccc(F)c1)C(=O)c1ccccc1C2=O (centres undefined),24%,0%,25µM*,5%,0%
COc1ccc(C)cc1NC(=O)C(c1ccccc1)N1CCN(CC(=O)N2CCOCC2)CC1 (centres undefined),21%,-12%,45µM*,2%,-15%
